Source: PubChem BioAssay (NCI)
About 83,000 compounds went through this panel and 20% of them were active in at least one assay; those are over-represented in the sample as a whole.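 Cell lines were cultured in 96-well plates, exposed to a single compound concentration, and assessed for percent growth 48 hours later.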 Unmarked numbers belong to inactive results. The source made the active and inactive calls. The calls were made as follows: active = growth percent below 10; inactive = the rest.

Assays:
Assay in all cases: NCI-60 one-dose screen, 48 h (100 = growth as untreated, 0 = no growth, -100 = all killed)
Conditions in all cases: 10 µM unless noted
SK-MEL-2 melanoma = tested on: SK-MEL-2 melanoma
EKVX NSCLC = tested on: EKVX NSCLC
SN12C renal = tested on: SN12C renal
UO-31 renal = tested on: UO-31 renal
TK-10 renal = tested on: TK-10 renal
ACHN renal = tested on: ACHN renal
CAKI-1 renal = tested on: CAKI-1 renal
A498 renal = tested on: A498 renal
CCRF-CEM leukemia = tested on: CCRF-CEM leukemia
MOLT-4 leukemia = tested on: MOLT-4 leukemia

Row | SMILES | growth (SK-MEL-2 melanoma) | growth (EKVX NSCLC) | growth (SN12C renal) | growth (UO-31 renal) | growth (TK-10 renal) | growth (ACHN renal) | growth (CAKI-1 renal) | growth (A498 renal) [%] | growth (CCRF-CEM leukemia) | growth (MOLT-4 leukemia)
1 | O=C(Nn1c2c(sc1=NC1CC1)C(=O)c1ccccc1C2=O)c1cc2ccc1CCc1ccc(cc1)CC2 | 49.5% | 67.5% | 30.9% | 21.5% | 115% | 25.6% | 30.8% | 89.4 | 22.6% | 8.53% (active)
2 | CN(c1cc2ncc(=O)[nH]c2cc1NC(N)=NCc1ccc(Cl)cc1)C1CCCCC1 | 92.7% | 82.6% | 67.9% | 91% | 85.2% | 98.3% | 98.5% | 80.5 | 21.9% | 35.5%
3 | Oc1c(I)cc(I)cc1CNCc1ccccn1 | 35.7% | 25.9% | 38.4% | 5.01% (active) | 23.4% | 24.6% | 15.4% | 62.4 | 23.6% | 16.2%
4 | NS(=O)(=O)c1ccccc1NC(=O)Nc1nc2ccccc2s1 | 102% | 85.6% | 98.3% | 84.1% | 153% | 99.4% | 89.7% | 97.6 | 99.2% | 102%
5 | O=C1NC(=O)C(Cc2ccc(OCc3ccc(-c4ccc(Cl)cc4Cl)cc3)cc2)S1 (stereo not given) | 49.8% | 37.8% | 59.5% | 34.1% | 72.9% | 55.2% | 32.7% | 83.4 | 42.2% | 17%
6 | N#Cc1nc(-c2ccccc2)oc1S(=O)(=O)N1CCN(c2ccccc2)CC1 | 84.4% | 116% | 88% | 84.5% | 104% | 102% | 109% | 95.1 | 2.42% (active) | 12.2%
7 | O=C(Nc1cccc(-c2ccc(Cl)c(C(F)(F)F)c2)c1)C1CCN(Cc2cccc3cccnc23)CC1 | 31.6% | 34.6% | 4.06% (active) | 2.47% (active) | 80.6% | -90.6% (active) | -52.5% (active) | 58.7 | 4.08% (active) | -9.69% (active)
8 | O=C(OC(CO)C(=O)NC12CC3CC(CC(C3)C1)C2)c1ccc(Cl)cc1 (stereo not given) | 106% | 96.9% | 109% | 88.7% | 102% | 100% | 99.4% | 103 | 88.8% | 98.7%
9 | Cc1ccc(-c2nc(N3CCCNCC3)c3oc(-c4ccccc4)nc3n2)cc1 | -67.2% (active) | 38.2% | -85.1% (active) | -99% (active) | -95.9% (active) | -98.8% (active) | -71% (active) | 93.4 | -71% (active) | -73.2% (active)
10 | COC1/C=C/OC2(C)Oc3c(C)c(O)c4c(O)c(c(/C=N/Nc5ccc([N+](=O)[O-])cc5[N+](=O)[O-])c(O)c4c3C2=O)NC(=O)C(C)=C/C=C/C(C)C(O)C(C)C(O)C(C)C(OC(C)=O)C1C (stereo not given) | 30.5% | 45.1% | -5.59% (active) | 70.2% | 25.7% | 28.1% | 74.2% | 96 | 6.19% (active) | 0.359% (active)
11 | CCOC(=O)c1ccc(NC(=O)c2nc(-c3cc(OC)c(OC)c(OC)c3)n(-c3ccc(Cl)cc3)n2)cc1 | 85.9% | 94% | 85.2% | 58.8% | 93.3% | 94.1% | 80.7% | 86 | 90% | 81.8%
12 | CC(C)Cn1cnc2c(=O)[nH]c(N)nc21 | 87.9% | 101% | 98.9% | 94.4% | 88.6% | 106% | 95.4% | 94.1 | 107% | 92.4%
13 | Cn1cc(-c2csc(-c3c[nH]c4ccccc34)n2)c2cnccc21 | 96.2% | 7.91% (active) | 43.5% | -64.4% (active) | 55.4% | -4.48% (active) | -1.8% (active) | 77.1 | -8.15% (active) | -5.2% (active)
